± gives the uncertainty stated by the source.
Each compound was assayed on HEK293T-Rex ERSE-FLuc (assay: ERSE-FLuc reporter activation, triplicate confirmation, relative to 500 nM thapsigargin (% of thapsigargin); higher = stronger ATF6/ERSE reporter activation). Settings: 6.8 µM; 18 h; screen: confirmation.
Procedure: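 HEK293T-Rex cells stably expressing the ERSE-firefly luciferase (BiP promoter, ATF6-preferring) or XBP1-splicing Renilla luciferase (IRE1/XBP1s) reporter, 1536-well plates, compound at 6.8 µM for 18 hr at 37 °C; luminescence read […] and expressed as % activation = 100*(compound - median DMSO)/(median 500 nM thapsigargin - median DMSO). Primary screen was single-pass; confirmation screen in triplicate (mean ± SD).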
With `Cc1ccc2nc(NC(=O)c3cccc4ccccc34)sc2c1` the ERSE-FLuc reporter activation was 43.1 ± 7.8.
`O=C(N/N=C/c1cccc2ccccc12)c1ccc2c(c1)OCO2` showed an ERSE-FLuc reporter activation of 29.9 ± 4.3.
`CCCCCCc1ccc(-c2ncc(N)cn2)cc1` showed an ERSE-FLuc reporter activation of 33.2 ± 4.7.
Compound `CCOc1ccc(NC(=O)c2ccc3c(c2)OCO3)c([N+](=O)[O-])c1` has an ERSE-FLuc reporter activation of 30.1 ± 1.8.
In the case of `Nc1c(C(=O)Nc2ccccc2)sc2nc3c(cc12)CCCCC3`, the ERSE-FLuc reporter activation is reported as 35.6 ± 5.3.
For `Oc1ccc(-c2csc3nc(-c4ccccc4)nn23)c(O)c1`, the ERSE-FLuc reporter activation was 33.9 ± 2.6.
With `CCn1c(/C(C#N)=C/c2ccc(OC)cc2)nc2ccccc21` the ERSE-FLuc reporter activation was 27.2 ± 7.1.
In the case of `CC(C)CC(c1nnnn1C1CCCC1)N1CCN(C(=O)c2ccco2)CC1` (stereo unspecified), the ERSE-FLuc reporter activation is reported as 29.5 ± 1.
In the case of `CCN(CC)c1ccc(NC(=O)c2cccc(OC)c2)cc1`, the ERSE-FLuc reporter activation is reported as 26.1 ± 1.1.
Compound `O=C(CC(=O)Nc1ccc2nc3n(c(=O)c2c1)CCCCC3)NCc1ccco1` has an ERSE-FLuc reporter activation of 28 ± 11.
Compound `N/C(=N\N=C\c1ccc(O)c(O)c1)c1nonc1N` has an ERSE-FLuc reporter activation of 71.1 ± 7.1.
Compound `Cc1ccc(O)c(NC(=O)c2cc(CC(C)C)on2)c1` has an ERSE-FLuc reporter activation of 84.4 ± 15.
For `Oc1cccc(/C=N/Nc2ccc(Cl)nn2)c1O`, the ERSE-FLuc reporter activation was 35 ± 6.
`Cc1ccn2cc(-c3ccc(O)c(O)c3)nc2c1` was tested, and the ERSE-FLuc reporter activation was 36.4 ± 12.
Work on `O=C1N/C(=C/c2ccc(O)cc2)C(=O)N1c1ccccc1` yielded an ERSE-FLuc reporter activation of 66.4 ± 15.
For `O=C(/C=C/c1ccccc1)Nc1ccc(Br)cn1`, the ERSE-FLuc reporter activation was 27.6 ± 6.8.
